Measured values from the supplement of paper PMC9446081.
± gives the standard deviation of the averaged measurements.

Molecular target: MurC (UniProt C4ZRI6)
Experiment: relative enzymatic activity vs untreated control (fraction); higher = less inhibition
Conditions: 100 µM; incubation time: 2 h at 37 C
Experimental: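 In vitro enzymatic inhibition assays (ProFoldin kits) for 12 purified essential E. coli enzymes or complexes, each treated with 218 active antibacterial compounds at 100 µM for 2 h at 37°C. Read-outs were fluorescence or absorbance (phosphate detection, dye binding), converted to activity via standard curves and expressed relative to untreated DMSO controls.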

Sequence of MurC (C4ZRI6 whole entry, looked up): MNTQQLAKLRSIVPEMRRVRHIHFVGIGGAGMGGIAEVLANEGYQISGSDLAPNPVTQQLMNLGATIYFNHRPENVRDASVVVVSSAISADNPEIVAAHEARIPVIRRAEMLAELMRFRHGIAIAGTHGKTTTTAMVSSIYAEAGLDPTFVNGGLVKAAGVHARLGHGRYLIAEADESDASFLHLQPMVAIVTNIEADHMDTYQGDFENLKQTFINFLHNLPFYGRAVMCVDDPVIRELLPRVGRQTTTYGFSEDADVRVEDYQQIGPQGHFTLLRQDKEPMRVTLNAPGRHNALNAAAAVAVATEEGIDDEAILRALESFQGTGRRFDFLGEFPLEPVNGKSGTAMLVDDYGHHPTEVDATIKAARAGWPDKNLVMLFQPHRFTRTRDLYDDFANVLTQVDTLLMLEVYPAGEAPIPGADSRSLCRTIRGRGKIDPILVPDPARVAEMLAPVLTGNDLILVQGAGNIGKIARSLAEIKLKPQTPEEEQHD

| SMILES | relative enzymatic activity |
| --- | --- |
| CN(C)c1ccc(O)c2c1CC1CC3C(N(C)C)C(O)=C(C(N)=O)C(=O)C3(O)C(O)=C1C2=O.Cl (stereo not given) | 1.05 ± 0.025 |
| CO/N=C(\C(=O)N[C@@H]1C(=O)N2C(C(=O)O)=C(C[n+]3ccn4ncccc43)CS[C@H]12)c1nsc(N)n1 | 0.964 ± 0.082 |
| N[C@@H]1[C@H]2CN(c3nc4c(cc3F)c(=O)c(C(=O)O)cn4-c3ccc(F)cc3F)C[C@@H]12 | 0.885 ± 0.015 |
| C=CC1=C(C(=O)O)N2C(=O)[C@@H](NC(=O)/C(=N\O)c3csc(N)n3)[C@H]2SC1 | 1 ± 0.028 |
| C[C@H]1COc2c(C3(N)CC3)c(F)cc3c(=O)c(C(=O)O)cn1c23 | 1.01 ± 0.03 |
| CNC1C(O)C(NC)C2OC3(O)C(=O)CC(C)OC3OC2C1O.Cl.Cl (stereo not given) | 0.914 ± 0.024 |
| NC(=O)NN=Cc1ccc([N+](=O)[O-])o1 | 1.05 ± 0.014 |
| Cl.O=C1CC2(CCCC2)CC(=O)N1CCCCN1CCN(c2ncccn2)CC1 | 1.073 ± 0.0016 |
| CN(C)CCOC(c1ccccc1)c1ccccc1.Cn1c(=O)c2[nH]c(Cl)nc2n(C)c1=O | 1.02 ± 0.026 |
| CC[C@H](C)C[C@H](C)CCCCCCCCC(=O)N[C@H]1C[C@@H](O)[C@@H](NCCN)NC(=O)[C@@H]2[C@@H](O)CCN2C(=O)[C@H]([C@H](O)CCN)NC(=O)[C@H]([C@H](O)[C@@H](O)c2ccc(O)cc2)NC(=O)[C@@H]2C[C@@H](O)CN2C(=O)[C@H]([C@@H](C)O)NC1=O | 0.94 ± 0.061 |
| CS(=O)(=O)c1ccc(C(O)C(CF)NC(=O)C(Cl)Cl)cc1 (stereo not given) | 1.04 ± 0.036 |
| C=C1c2cccc(O)c2C(=O)C2=C(O)C3(O)C(=O)C(C(N)=O)=C(O)C(N(C)C)C3C(O)C12.Cl (stereo not given) | 1.079 ± 0.0059 |
| CO/N=C1\CN(c2nc3c(cc2F)c(=O)c(C(=O)O)cn3C2CC2)C[C@@H]1CN | 0.717 ± 0.047 |
| O=c1[nH]c(=O)n([C@@H]2C[C@@H](O)[C@@H](CO)O2)cc1F | 1.02 ± 0.035 |
| O=[N+]([O-])c1ccc(O)c2ncccc12 | 1.046 ± 0.004 |
| NC[C@H]1OB(O)c2c(OCCCO)cccc21 | 0.977 ± 0.052 |
| CC1c2cccc(O)c2C(=O)C2=C(O)C3(O)C(=O)C(C(N)=O)=C(O)C(N(C)C)C3C(O)C21.Cl (stereo not given) | 1.02 ± 0.027 |
| C[C@H]1[C@H](NC(=O)/C(=N\OC(C)(C)C(=O)O)c2csc(N)n2)C(=O)N1S(=O)(=O)O | 1.29 ± 0.45 |
| CN(C)c1ccc(O)c2c1C[C@H]1C[C@H]3[C@H](N(C)C)C(=O)[C@@H](C(N)=O)C(=O)[C@@]3(O)C(=O)[C@H]1C2=O | 1.11 ± 0.018 |
| CNC1C(OC2C(OC3C(O)C(O)C(NC(=N)N)C(O)C3NC(=N)N)OC(C)C2(O)CO)OC(CO)C(O)C1O.O=S(=O)(O)O (stereo not given) | 1.1 ± 0.059 |

| SMILES | relative enzymatic activity |
| --- | --- |
| CN(C)[C@@H]1C(=O)[C@@H](C(N)=O)C(=O)[C@@]2(O)C(=O)[C@@H]3C(=O)c4c(O)c(NC(=O)CN5CCCC5)cc(F)c4C[C@H]3C[C@@H]12 | 1.01 ± 0.063 |
| COC1(NC(=O)Cc2cccs2)C(=O)N2C(C(=O)[O-])=C(COC(N)=O)CSC21.[Na+] (stereo not given) | 1.15 ± 0.057 |
| O=c1[nH]c(=O)n(C2CC(O)C(CO)O2)cc1F (stereo not given) | 0.948 ± 0.082 |
| Cc1cn(C2CC(N=[N+]=[N-])C(CO)O2)c(=O)[nH]c1=O (stereo not given) | 1.01 ± 0.068 |
| CCOC(=O)OC(C)OC(=O)C1N2C(=O)C(NC(=O)C(N)c3ccccc3)C2SC1(C)C.Cl (stereo not given) | 1.01 ± 0.035 |
| NC[C@H]1O[C@H](O[C@H]2[C@H](O)[C@@H](O[C@H]3O[C@H](CO)[C@@H](O)[C@H](N)[C@H]3O)[C@H](N)C[C@@H]2N)[C@H](N)C[C@@H]1O | 0.918 ± 0.078 |
| Cl.NC1CCN(c2c(F)cc3c(=O)c(C(=O)O)cn(C4CC4)c3c2Cl)C1 (stereo not given) | 1.06 ± 0.063 |
| O=C1C=CC(=O)N1 | 0.992 ± 0.03 |
| Cc1oc(=O)oc1CN1CCN(c2cc3c(cc2F)c(=O)c(C(=O)O)c2n3C(C)S2)CC1 (stereo not given) | 0.821 ± 0.066 |
| Oc1ccc(Cl)c2cccnc12 | 1.16 ± 0.16 |
| CC1COc2c(C3(N)CC3)c(F)cc3c(=O)c(C(=O)O)cn1c23.CS(=O)(=O)O (stereo not given) | 0.958 ± 0.027 |
| CN(C)c1cc(CNCC(C)(C)C)c(O)c2c1C[C@H]1C[C@H]3[C@H](N(C)C)C(=O)[C@H](C(N)=O)C(=O)[C@@]3(O)C(=O)[C@@H]1C2=O | 1.13 ± 0.062 |
| Oc1c(Cl)cc(Cl)c2cccnc12 | 0.928 ± 0.088 |
| CN[C@@H]1[C@H](O)[C@H](NC)[C@H]2O[C@@]3(O)C(=O)C[C@@H](C)O[C@H]3O[C@@H]2[C@H]1O | 0.955 ± 0.11 |
| CC[C@@H](C)CCCCC(=O)N[C@@H](CCN)C(=O)N[C@H](C(=O)N[C@@H](CCN)C(=O)N[C@H]1CCNC(=O)[C@H]([C@@H](C)O)NC(=O)[C@H](CCN)NC(=O)[C@H](CCN)NC(=O)[C@H](CC(C)C)NC(=O)[C@@H](Cc2ccccc2)NC(=O)[C@@H](CCN)NC1=O)[C@@H](C)O | 1.03 ± 0.032 |
| Cc1cc(=O)c(C(=O)N[C@@H](C(=O)N[C@@H]2C(=O)N3C(C(=O)O)=C(CSc4nnnn4C)CS[C@H]23)c2ccc(O)cc2)c[nH]1 | 1.18 ± 0.11 |
| CN(C)c1ccc(O)c2c1C[C@@H]1C[C@@H]3[C@@H](N(C)C)C(=O)C(C(N)=O)=C(O)[C@]3(O)C(=O)[C@H]1C2=O | 1.17 ± 0.024 |
| COc1cc(Cc2cnc(N)nc2N)cc(OC)c1OC | 1.03 ± 0.086 |
| CN(C)c1ccc(O)c2c1C[C@H]1C[C@H]3[C@H](N(C)C)C(=O)C(C(N)=O)=C(O)[C@@]3(O)C(=O)[C@H]1C2=O | 0.99 ± 0.069 |
| CC(=O)On1cc(F)c(=O)[nH]c1=O | 1.07 ± 0.079 |
